The results in this text go back to PubChem BioAssay (NCI).

The structures appear in SMILES notation. This is part of a sample that, as a whole, favours compounds with a hit. Of some 83,000 tested, about 20% had one in any assay.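 Results are percent growth after 48 hours of single-concentration exposure. 100 means growth as in untreated cells, lower positive values show inhibition; negative values down to -100 show cell death.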 A number with no mark means an inactive call. Calls of active or inactive are those of the source. The calls were made as follows: active = growth percent below 10; inactive = the rest.

The first assay has as its system A498 renal. Nature of the assay: NCI-60 one-dose screen, 48 h (100 = growth as untreated, 0 = no growth, -100 = all killed). The note with it: 10 µM unless noted.
For the molecule `Cc1ccc(S(=O)(=O)N(CCc2ccc(Cl)cc2)S(=O)(=O)c2ccc(C)cc2)cc1`, the growth is 115%.

With `O=C(N/N=C/c1ccc(O)cc1O)c1cccnc1`, the growth is 92%.

With `CNC(=S)N/N=C/CSC/C=N/NC(=S)NC`, the growth was 110%.

For the molecule `COc1ccc(-c2c(C)noc2-c2ccc(O)cc2O)cc1`, the growth was 88%.

A further assay relates to CCRF-CEM leukemia. Described as above. The note with it: 10 µM unless noted.
As for `Nc1cc2nc3ccccc3sc-2cc1=O`, the growth is 18.4%.

Consider `C#Cc1nc(Nc2cc(C)[nH]n2)c2ccccc2n1`, for which the growth is 2.05% (active).

With `CCOC(=O)c1nc(Nc2cc(C)[nH]n2)c2ccccc2n1`, the growth is 96.9%.

On to `O=C(/C=C/c1ccc(Cl)cc1)/C=C/c1cc2ccccc2[nH]c1=O`, for which the growth is 2.35% (active).

`CCOC(=O)c1ccc2c(c1)nc(/C=C/c1ccc(Cl)cc1)n2-c1cc(C(C)(C)C)[nH]n1`: the growth was 13.5%.

For `CC(=O)OCC(=O)C1CCC=CC1OC(C)=O` (configuration not stated), the growth is 99.7%.

On to `COc1cc(C2CC(=O)c3c(C)nn(-c4nc5ccccc5[nH]4)c3C2)cc(OC)c1OC` (configuration not stated), for which the growth is 104%.

`CC1(C)OCC2OC3(C(=O)O)OC(C)(C)OC3C2O1` (configuration not stated): the growth was 108%.

As to `COc1ccc(C(=O)c2sc3nc(-c4ccccc4OC)ccc3c2N)cc1OC`, the growth was 26.5%.

Regarding `COc1ccc(C(=O)c2sc3nc4c(cc3c2N)CCCC4)cc1OC`, the growth is 28.9%.

Regarding `Cc1ccc2c(NCCCN(C)C)c3c(C)nn(C)c3nc2c1`, the growth was 31.7%.

On to `Cc1ccc(NC(=O)c2sc3nc4c(cc3c2N)C(=O)CCC4)cc1C`, for which the growth is 13.6%.

Take `COc1c(C2CC(=O)Nc3c2cnn3Cc2ccco2)cc2c(c1OC)OCO2` (configuration not stated): the growth was 10.1%.

For the molecule `Cc1ccn2c(-c3csc(Nc4cccc(O)c4)n3)c(C)nc2c1`, the growth is 23.7%.

For `NC(CC(=O)O)C(=O)OCc1ccccc1` (configuration not stated), the growth was 108%.

In the case of `O=C1Nc2ccc(Br)cc2C12CC(c1ccccc1)=NN2` (configuration not stated), the growth was 32.3%.

With `Cc1cc(Nc2nc(N3CCNCC3)nc3ccccc23)n[nH]1`, the growth is 108%.

Regarding `CCc1ccccc1NC(=O)c1sc2nc3c(cc2c1N)C(=O)CCC3`, the growth is 13.6%.

As to `CCOC(=O)N1CCN(c2nc(Nc3cc(C)[nH]n3)c3ccccc3n2)CC1`, the growth was 40.1%.

Turning to `CN1CCCCC1CCN1c2ccccc2Sc2ccc(Cl)cc21` (configuration not stated), the growth is 39.3%.

Take `COc1c(Cl)cc(Cl)cc1Cl`: the growth was 110%.

For the molecule `Cc1cc(Nc2nc(N3CCOCC3)nc3ccccc23)n[nH]1`, the growth was 65.6%.

As for `COc1ccc(C2CC(=O)Nc3c2c(C)nn3-c2nc3ccccc3[nH]2)cc1` (configuration not stated), the growth is 10.1%.

Turning to `COc1cc(-c2cc(-c3nc4ccc(Cl)cc4[nH]3)[nH]n2)cc(OC)c1OC`, the growth is 7.12% (active).

Consider `Cc1noc(C)c1-c1cc(O)cc(C(O)c2ccccc2)c1` (configuration not stated), for which the growth was 46.7%.

Take `COc1ccc(-c2nc(Nc3cc(C)[nH]n3)c3ccccc3n2)cc1`: the growth is 49.3%.

For `Cc1cc(Nc2nc(-c3cccnc3)nc3ccccc23)n[nH]1`, the growth was 57.3%.

As for `CC#Cc1nc2ccccc2c(=O)[nH]1`, the growth was 19.6%.

In the case of `O=C(Nc1ccc(F)cc1)Nc1ccc(CCO)cc1`, the growth was 107%.

As for `CCCCNC(=O)NS(=O)(=O)c1ccc(N2N=C(c3cc(C)ccc3C)CC2c2cc(OC)c(OC)c(OC)c2)cc1` (configuration not stated), the growth is 55.1%.

`COc1cc(C2C(C(=O)c3cccs3)=C(O)C(=O)N2CCN2CCOCC2)cc(OC)c1OC` (configuration not stated): the growth was 120%.

As for `NCc1cn2cc(Cl)sc2n1`, the growth was 103%.

Consider `CCCCCCCCCCCCN1CCCC(C)C1` (configuration not stated), for which the growth was 44.7%.

Turning to `O=c1c2cccc3c(Nc4ccccn4)ccc(c32)c2nc3ccccc3n12`, the growth is 51.8%.

Take `Cc1ccc(S(=O)(=O)N(CCc2ccc(Cl)cc2)S(=O)(=O)c2ccc(C)cc2)cc1`: the growth was 83.7%.

As for `O=C(N/N=C/c1ccc(O)cc1O)c1cccnc1`, the growth was 5.78% (active).

As to `CNC(=S)N/N=C/CSC/C=N/NC(=S)NC`, the growth is 20.4%.

Take `COc1ccc(-c2c(C)noc2-c2ccc(O)cc2O)cc1`: the growth is 71.7%.
